What all share (test): NCI-60 one-dose screen, 48 h (100 = growth as untreated, 0 = no growth, -100 = all killed)
What all share (conditions): 10 µM unless noted

The subject of assay [1] is NCI-H23 lung.
Assay [2] has as its system NCI-H226 lung.
Assay [3] has as its system NCI-H322M lung.
Assay [4] concerns HOP-62 NSCLC.
For assay [5], the system named is NCI-H460 lung.
Assay [6] concerns HOP-92 NSCLC.
Assay [7] deals with NCI-H522 lung.
The subject of assay [8] is A549/ATCC NSCLC.
Assay [9] has as its system 786-0 renal.
Assay [10] relates to COLO 205 colon.
Assay [11] deals with DU-145 prostate.
For assay [12], the system named is K-562 leukemia.
Assay [13] relates to MALME-3M melanoma.
The test system of assay [14] is MDA-MB-231 breast.
Assay [15] has as its system RXF 393 renal.
In assay [16] the test system is SF-268 CNS.
The subject of assay [17] is SF-295 CNS.
Assay [18] concerns SF-539 CNS.
For assay [19], the system named is UACC-257 melanoma.
Assay [20] deals with M14 melanoma.

The panel holds about 83,000 compounds, 20% with a hit somewhere; the sample as a whole holds those more often.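 The test compound was applied at a single concentration to cells in 96-well plates for 48 hours, and percent growth was recorded.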 A number with no mark means an inactive call. Active and inactive are the calls of the source. How the source made its calls: active means growth percent below 10; inactive means the rest.

Regarding `NC(=O)c1cccc(-n2ccc3cc(NC(=O)Nc4cc(C(F)(F)F)cc(C(F)(F)F)c4)ccc32)n1`, the growth in assay [1] is 44.5%; in [2], 70%; in [3] it was 71.4%; in [4] it was 44.8%; in assay [5], 29%; in assay [6], 52.5%. The growth was 59.1% in assay [7]; 34.1% in assay [8]; 24.3% in [9]; 62.5% in [10]; 50.7% in [11]; 33.4% in assay [12]. Moreover, the growth in assay [13] is 43.1%; in [14], 65.5%; in assay [15] it was 7.56% (active); in assay [16], 38.5%; in [17], 18.5%; in [18], 52.2%. The results for the growth in [19] and in assay [20] were 72.2% and 51%, respectively.

`Nc1c(C(=O)Nc2ccc(Cl)cc2)cc(-c2nc3ccccc3s2)c(=O)n1NS(=O)(=O)c1ccc(Cl)cc1`: the growth in assay [1] is 92.7%; in assay [2] it was 86.4%; in assay [3], 93.8%; in assay [4], 102%; in [5] it was 106%; in assay [6] it was 96.2%. Moreover, the growth in assay [7] was 91.3%; in [8], 104%; in assay [9], 101%; in assay [10], 105%; in assay [11], 107%; in assay [12], 95.7%. Also, the growth is 107% in assay [13]; 94.1% in assay [14]; 104% in [15]; 96.7% in [16]; 98.4% in [17]; 102% in assay [18]. Besides, the growth in assay [19] was 104%; in [20] it was 98.2%.

As to `COc1cc2nc(-c3ccc(C(F)(F)F)cc3)cc(OCCN3CCCC3)c2cc1OC`, the growth in assay [1] is 80.9%; in assay [2], 82.7%; in assay [3], 88.9%; in assay [4] it was 83.6%; in assay [5] it was 68.1%; in assay [6], 60.7%. In addition, the growth in [7] is 95.7%; in assay [8], 93.5%; in assay [9], 76.4%; in assay [10], 77.9%; in assay [11], 84.1%; in [12] it was 47.4%. Besides, the growth in [13] is 85.8%; in [14], 74.6%; in assay [15], 65.4%; in [16], 81%; in assay [17] it was 83%; in [18] it was 81.1%. The growth is 68.9% in assay [19] and 4.5% (active) in assay [20].

Turning to `O=S(=O)(O)c1cc(O)c2c(N=Nc3ccc(Nc4ccccc4)c4c(S(=O)(=O)O)cccc34)cc(S(=O)(=O)O)cc2c1`, the growth in [1] was 100%; in assay [2], 101%; in [3], 120%; in [4], 100%; in assay [5] it was 105%; in assay [6], 101%. The growth in assay [7] was 93.5%; in [8] it was 101%; in [9], 102%; in [10], 97.9%; in [11] it was 107%; in assay [12], 112%. Moreover, the growth in assay [13] was 130%; in assay [14] it was 102%; in [15] it was 109%; in assay [16], 101%; in assay [17], 105%; in assay [18], 96.2%. Also, the growth in assay [19] was 95.6%; in [20], 103%.

`COc1cccc(NC(=O)c2cccc(-c3cc(=O)c4c(OC)c(OC)c(OC)cc4o3)c2)c1`: the growth in assay [1] is 63.1%; in [2] it was 63.3%; in assay [3], 80.1%; in assay [4], 59.5%; in assay [5] it was 60.1%; in [6] it was 41.9%. The growth in assay [7] was 46.6%; in assay [8], 62.8%; in assay [9], 68.9%; in assay [10], 68.3%; in [11], 71.8%; in assay [12], 40.3%. Besides, the growth in assay [13] was 84.8%; in assay [14], 59.6%; in assay [15] it was 47.9%; in assay [16], 63.1%; in assay [17] it was 70.8%; in assay [18], 77.5%. The growth was 92.4% in assay [19] and 73.5% in [20].

Take `CCCCCCc1nc2nc(Cl)c(Cl)nc2[nH]1`: the growth was 34.8% in assay [1]; 63.2% in assay [2]; 96% in [3]; 88.1% in assay [4]; 52.7% in assay [5]; -13.8% (active) in assay [6]. The growth in assay [7] is 32.6%; in assay [8], 53.2%; in [9] it was 65.8%; in assay [10] it was 102%; in assay [11], 72.5%; in assay [12], 39%. Moreover, the growth was 46.6% in [13]; 89.4% in [14]; 90.4% in [15]; 83.3% in assay [16]; 58% in assay [17]; 65.3% in assay [18]. The growth is 54.9% in assay [19] and 89.6% in assay [20].

Consider `CCCN=C(N)c1ccc(NC(=O)c2ccc(C(=O)Nc3ccc(C(N)=NCCC)cc3)cc2)cc1`, for which the growth in [1] is 93.1%; in [2], 73.4%; in assay [3], 96.2%; in [4] it was 86.2%; in [5] it was 99.1%; in [6] it was 88.6%. The growth is 95% in assay [7]; 97.4% in [8]; 98.7% in assay [9]; 70.5% in [10]; 107% in [11]; 91% in assay [12]. For the same compound, the growth was 88.1% in assay [13]; 96.6% in [14]; 96.5% in assay [15]; 95.8% in assay [16]; 90.3% in [17]; 92.8% in assay [18]. Moreover, the growth was 101% in assay [19] and 98.4% in [20].

With `Cc1cc2cc3cc(C)c(N)cc3[n+](C)c2cc1N`, the growth in assay [1] is 0.672% (active); in assay [2] it was 30.9%; in assay [3], 28.4%; in [4], 19.3%; in assay [5], -14.5% (active); in [6], -11.9% (active). Also, the growth in [7] was -4.5% (active); in assay [8], 3.82% (active); in [9], 14.7%; in assay [10] it was -46.5% (active); in [11], 19.1%; in assay [12] it was 9.81% (active). Besides, the growth in assay [13] was 1.11% (active); in assay [14], 20.2%; in [15] it was 26.3%; in assay [16], 14.2%; in assay [17], -4.54% (active); in assay [18] it was 17.3%. Besides, the growth in assay [19] is 5.88% (active); in assay [20], 18.7%.

(Values after PubChem BioAssay (NCI).)
